Among the data in PMC12820563, “FoxP3 forms a head-to-head dimer in vivo and stabilizes its multimerization on adjacent microsatellites” are binding signal values, retold here.

Whole data set: some 16,000 sequences, median “rpm ratio (pull-down/input)” near 0.94, cut for the highest 2% near 1.7. This excerpt belongs to a sample that is enriched for the highest values.

This assay addresses T1, MBP-FoxP1dN (Mus musculus, UniProt P58462 326-579).
T1 sequence: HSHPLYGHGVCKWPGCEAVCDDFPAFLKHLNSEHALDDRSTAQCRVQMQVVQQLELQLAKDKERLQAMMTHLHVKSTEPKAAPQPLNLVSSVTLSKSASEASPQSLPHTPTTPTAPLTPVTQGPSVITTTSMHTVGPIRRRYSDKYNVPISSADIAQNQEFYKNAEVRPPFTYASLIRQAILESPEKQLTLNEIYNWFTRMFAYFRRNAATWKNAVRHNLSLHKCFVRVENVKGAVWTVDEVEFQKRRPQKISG
In words: PD-seq (MBP pull-down with sequencing); 20 mM Tris-HCl pH 7.5, 100 mM NaCl, 1.5 mM MgCl2, 0.4 uM protein, 0.1 uM dsDNA library, 30 min, room temperature, amylose pull-down; high values mean tight binding. The settings on record: protein: recombinant; tags: His6-MBP; chain copies: 2; dsDNA, one strand shown. The method in brief: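 A fragment of mouse FoxP3 or FoxP1 without its N-terminus, carrying a His6-MBP tag and produced in E. coli, was combined at 0.4 µM with a 0.1 µM degenerate double-stranded DNA library filled in with Klenow. The mixture sat for 30 min at room temperature in Tris pH 7.5 buffer containing NaCl and MgCl2. Protein–DNA complexes were captured on amylose resin, washed three times, and the DNA was freed with proteinase K, barcoded by PCR and sequenced on Illumina. Binding is expressed as reads-per-million enrichment of pull-down over input, with replicates pooled.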
As to “GATGATTGTTCTCCCAGCTGATGAATTATATTCCTCGAGTAAACAAATTTTCCTAATCTTTCTGTTCAAGCGCCATCTAC”, the binding signal is 0.968 RPM ratio (pull-down/input).

With “GATGATTGTTCTCCCAGCTGATGAATTATTTTGGTCGAGTAAACAAATTTTCCTAATCTTTCTGTTCAAGCGCCATCTAC”, the binding signal was 1.35 RPM ratio (pull-down/input).

Turning to “GATGATTGTTCTCCCAGCTGATGAATTTTATTGATCGAGTAAACAAATTTTCCTAATCTTTCTGTTCAAGCGCCATCTAC”, the binding signal is 2.45 RPM ratio (pull-down/input).

In the case of “GATGATTGTTCTCCCAGCTGATGAATTGTTTCTCTCGAGTAAACAAATTTTCCTAATCTTTCTGTTCAAGCGCCATCTAC”, the binding signal is 1.33 RPM ratio (pull-down/input).

For the sequence “GATGATTGTTCTCCCAGCTGATGAATTGAAAACATCGAGTAAACAAATTTTCCTAATCTTTCTGTTCAAGCGCCATCTAC”, the binding signal is 1.8 RPM ratio (pull-down/input).

Regarding “GATGATTGTTCTCCCAGCTGATGAATTACCGCGCTCGAGTAAACAAATTTTCCTAATCTTTCTGTTCAAGCGCCATCTAC”, the binding signal is 0.948 RPM ratio (pull-down/input).

As to “GATGATTGTTCTCCCAGCTGATGAATTCCGCCTATCGAGTAAACAAATTTTCCTAATCTTTCTGTTCAAGCGCCATCTAC”, the binding signal is 0.791 RPM ratio (pull-down/input).

On to “GATGATTGTTCTCCCAGCTGATGAATTCTTTAAGTCGAGTAAACAAATTTTCCTAATCTTTCTGTTCAAGCGCCATCTAC”, for which the binding signal was 0.837 RPM ratio (pull-down/input).

“GATGATTGTTCTCCCAGCTGATGAATTAAGGGTTTCGAGTAAACAAATTTTCCTAATCTTTCTGTTCAAGCGCCATCTAC”: the binding signal is 0.875 RPM ratio (pull-down/input).

For “GATGATTGTTCTCCCAGCTGATGAATTGGGTATCTCGAGTAAACAAATTTTCCTAATCTTTCTGTTCAAGCGCCATCTAC”, the binding signal was 0.935 RPM ratio (pull-down/input).

Consider “GATGATTGTTCTCCCAGCTGATGAATTGGGGACCTCGAGTAAACAAATTTTCCTAATCTTTCTGTTCAAGCGCCATCTAC”, for which the binding signal is 0.742 RPM ratio (pull-down/input).

On to “GATGATTGTTCTCCCAGCTGATGAATTATAAATATCGAGTAAACAAATTTTCCTAATCTTTCTGTTCAAGCGCCATCTAC”, for which the binding signal was 2.01 RPM ratio (pull-down/input).

Regarding “GATGATTGTTCTCCCAGCTGATGAATTGGCACAATCGAGTAAACAAATTTTCCTAATCTTTCTGTTCAAGCGCCATCTAC”, the binding signal is 1.34 RPM ratio (pull-down/input).

On to “GATGATTGTTCTCCCAGCTGATGAATTATAAAAATCGAGTAAACAAATTTTCCTAATCTTTCTGTTCAAGCGCCATCTAC”, for which the binding signal is 1.08 RPM ratio (pull-down/input).

In the case of “GATGATTGTTCTCCCAGCTGATGAATTGTACCACTCGAGTAAACAAATTTTCCTAATCTTTCTGTTCAAGCGCCATCTAC”, the binding signal was 0.996 RPM ratio (pull-down/input).

On to “GATGATTGTTCTCCCAGCTGATGAATTGATGTTTTCGAGTAAACAAATTTTCCTAATCTTTCTGTTCAAGCGCCATCTAC”, for which the binding signal was 2.82 RPM ratio (pull-down/input).

“GATGATTGTTCTCCCAGCTGATGAATTTGATATTTCGAGTAAACAAATTTTCCTAATCTTTCTGTTCAAGCGCCATCTAC”: the binding signal was 1.13 RPM ratio (pull-down/input).

Regarding “GATGATTGTTCTCCCAGCTGATGAATTATGTTATTCGAGTAAACAAATTTTCCTAATCTTTCTGTTCAAGCGCCATCTAC”, the binding signal is 2.18 RPM ratio (pull-down/input).

Take “GATGATTGTTCTCCCAGCTGATGAATTGTCACAGTCGAGTAAACAAATTTTCCTAATCTTTCTGTTCAAGCGCCATCTAC”: the binding signal is 1.08 RPM ratio (pull-down/input).

Regarding “GATGATTGTTCTCCCAGCTGATGAATTTGTTTGGTCGAGTAAACAAATTTTCCTAATCTTTCTGTTCAAGCGCCATCTAC”, the binding signal is 2.1 RPM ratio (pull-down/input).

With “GATGATTGTTCTCCCAGCTGATGAATTAAGATCTTCGAGTAAACAAATTTTCCTAATCTTTCTGTTCAAGCGCCATCTAC”, the binding signal was 0.868 RPM ratio (pull-down/input).

In the case of “GATGATTGTTCTCCCAGCTGATGAATTCAGCACATCGAGTAAACAAATTTTCCTAATCTTTCTGTTCAAGCGCCATCTAC”, the binding signal is 0.96 RPM ratio (pull-down/input).

For “GATGATTGTTCTCCCAGCTGATGAATTATATTTTTCGAGTAAACAAATTTTCCTAATCTTTCTGTTCAAGCGCCATCTAC”, the binding signal was 1.61 RPM ratio (pull-down/input).

“GATGATTGTTCTCCCAGCTGATGAATTCCATTACTCGAGTAAACAAATTTTCCTAATCTTTCTGTTCAAGCGCCATCTAC”: the binding signal is 0.874 RPM ratio (pull-down/input).

Regarding “GATGATTGTTCTCCCAGCTGATGAATTAATGATGTCGAGTAAACAAATTTTCCTAATCTTTCTGTTCAAGCGCCATCTAC”, the binding signal was 1.2 RPM ratio (pull-down/input).

For “GATGATTGTTCTCCCAGCTGATGAATTGATATTTTCGAGTAAACAAATTTTCCTAATCTTTCTGTTCAAGCGCCATCTAC”, the binding signal was 2.4 RPM ratio (pull-down/input).

For the sequence “GATGATTGTTCTCCCAGCTGATGAATTATAAACATCGAGTAAACAAATTTTCCTAATCTTTCTGTTCAAGCGCCATCTAC”, the binding signal is 2.42 RPM ratio (pull-down/input).

Take “GATGATTGTTCTCCCAGCTGATGAATTTTTAGTATCGAGTAAACAAATTTTCCTAATCTTTCTGTTCAAGCGCCATCTAC”: the binding signal was 1.02 RPM ratio (pull-down/input).

As for “GATGATTGTTCTCCCAGCTGATGAATTTCGTTATTCGAGTAAACAAATTTTCCTAATCTTTCTGTTCAAGCGCCATCTAC”, the binding signal is 1.01 RPM ratio (pull-down/input).

Turning to “GATGATTGTTCTCCCAGCTGATGAATTTATTGTCTCGAGTAAACAAATTTTCCTAATCTTTCTGTTCAAGCGCCATCTAC”, the binding signal was 1.78 RPM ratio (pull-down/input).

In the case of “GATGATTGTTCTCCCAGCTGATGAATTATTTGACTCGAGTAAACAAATTTTCCTAATCTTTCTGTTCAAGCGCCATCTAC”, the binding signal is 1.07 RPM ratio (pull-down/input).
